# Test results from paper PMC4336329 (PLoS ONE, 2015).
# The whole screen tested about 310,000 compounds, of which about 14,000 (4.5%) showed an effect of 50% or more. The effect is printed as a negative number. Shown is part of a subset that was picked to be rich in strong results.
# Target: human ether-à-go-go-related gene (hERG) potassium channel (human, UniProt Q12809)
# Assay: primary screen, population patch clamp on CHO cells stably expressing hERG; higher = less effect of the substance
# 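Also: peak tail current of the secondary pulse compared with the same well before compound.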
# Chain of human ether-à-go-go-related gene (hERG) potassium channel (Q12809 whole entry, looked up): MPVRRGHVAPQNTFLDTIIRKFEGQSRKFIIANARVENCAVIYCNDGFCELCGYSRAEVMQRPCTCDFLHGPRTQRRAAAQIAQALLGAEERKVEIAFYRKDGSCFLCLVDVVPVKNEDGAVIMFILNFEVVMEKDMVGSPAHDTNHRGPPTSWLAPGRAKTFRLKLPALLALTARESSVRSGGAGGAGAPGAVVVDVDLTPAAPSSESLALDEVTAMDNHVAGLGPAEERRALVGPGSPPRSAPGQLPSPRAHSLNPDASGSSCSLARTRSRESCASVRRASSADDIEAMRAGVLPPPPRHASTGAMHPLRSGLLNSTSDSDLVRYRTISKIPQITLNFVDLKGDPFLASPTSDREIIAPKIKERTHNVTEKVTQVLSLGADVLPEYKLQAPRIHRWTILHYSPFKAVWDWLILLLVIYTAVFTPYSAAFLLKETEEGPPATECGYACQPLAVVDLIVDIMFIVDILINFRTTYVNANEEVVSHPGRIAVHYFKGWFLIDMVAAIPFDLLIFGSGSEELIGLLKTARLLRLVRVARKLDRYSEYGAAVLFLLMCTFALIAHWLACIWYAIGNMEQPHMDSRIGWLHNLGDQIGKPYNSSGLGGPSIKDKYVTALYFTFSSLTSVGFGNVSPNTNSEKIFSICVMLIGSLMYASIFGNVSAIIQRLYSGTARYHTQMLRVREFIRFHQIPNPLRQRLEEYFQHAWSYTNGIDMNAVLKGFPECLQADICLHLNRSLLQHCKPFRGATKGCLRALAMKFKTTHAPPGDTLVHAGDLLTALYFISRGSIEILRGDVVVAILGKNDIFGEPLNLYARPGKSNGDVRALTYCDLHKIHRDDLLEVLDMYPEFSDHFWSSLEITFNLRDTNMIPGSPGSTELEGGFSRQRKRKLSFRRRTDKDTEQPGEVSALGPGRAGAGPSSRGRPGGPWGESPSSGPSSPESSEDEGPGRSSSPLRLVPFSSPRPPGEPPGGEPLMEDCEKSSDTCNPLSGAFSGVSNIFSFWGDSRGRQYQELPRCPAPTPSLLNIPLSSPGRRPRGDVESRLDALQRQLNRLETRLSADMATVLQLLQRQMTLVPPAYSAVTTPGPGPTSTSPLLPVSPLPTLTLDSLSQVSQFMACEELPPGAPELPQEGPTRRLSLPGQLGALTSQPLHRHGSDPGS
row,SMILES,"hERG current change (%, negative = inhibition) at 10uM [%]"
1,CN1CCN(C(CNS(=O)(=O)c2ccc([N+](=O)[O-])cc2)c2ccc(F)cc2)CC1 (stereo not shown),-67.6
2,CCN(CC)C(=S)SCC(=O)Nc1ccc(S(N)(=O)=O)cc1,3.17
3,COc1ccc(CNc2nc3nc(C)c(Cl)c(C)n3n2)cc1OC,-7.54
4,O=C(Cc1ccccc1)Nc1cc([N+](=O)[O-])ccc1N1CCOCC1,-36.2
5,Cc1c(NC(=O)COC(=O)c2cc(-c3ccc(-c4ccccc4)cc3)nc3ccccc23)c(=O)n(-c2ccccc2)n1C,28.4
6,Cc1ccc(C(=O)NC2CCN(Cc3ccccc3)CC2)cc1S(=O)(=O)N1CCOCC1,-30.2
7,O=C(O)c1nc(-c2ccccc2)n(-c2ccccc2)n1,4.87
8,CCOc1ncccc1C(=O)OCC(=O)c1ccc(C)c(C)c1,-20.2
9,CCc1nn(-c2cc(Oc3cccc4ccccc34)nc(-c3ccccc3)n2)c(N)c1C#N,23.3
10,CC(=O)c1ccc(NC(=S)NNC(=O)c2ccccc2[N+](=O)[O-])cc1,20
11,Cc1cccc(NC(=O)c2cc3c([nH]c4ccccc43)c(C)n2)c1C,11.6
12,CC(C)(C)c1ccc(C(=O)NCC2CCCN2S(=O)(=O)c2ccccc2)cc1 (stereo not shown),-6.28
13,CCN(CC(=O)Nc1ccc(OC)cc1)CC(=O)Nc1cccc(C#N)c1,0.389
14,CS(=O)(=O)Nc1ccc(C2=NN(C(=O)c3ccccc3)C(c3cccs3)C2)cc1 (stereo not shown),-59.6
15,CCCCOc1ccc(CSc2n[nH]c(C)n2)cc1,-1.41
16,C=CCn1c(SCC(=O)N(CC)C2CCS(=O)(=O)C2)nnc1-c1ccccc1 (stereo not shown),-2.7
17,COc1cc(C(=O)N(C)CC2CCN(CCc3cccc(C(F)(F)F)c3)CC2)ccc1C,-78.8
18,COc1ccc(N/C(N)=N/c2nc(CSc3ccc(Cl)cc3)cc(=O)[nH]2)cc1,17.5
19,CCOCCCNC(=S)Nc1ccc2nc(N3CCCC3)cc(C)c2c1,-73.3
20,Cc1sc2ncnc(N3CCN(S(=O)(=O)c4ccc(Br)cc4)CC3)c2c1C,-47.5
21,CCOC(=O)N1CCN(Cc2nc(N)nc(Nc3ccc(OCC)cc3)n2)CC1,-67.6
22,Cc1cccc(CCNC(=O)COc2cc(=O)n(C)c3ccccc23)c1,-17.6

row,SMILES,"hERG current change (%, negative = inhibition) at 10uM [%]"
1,CC(=O)Nc1ccc(C(=O)OC2CCOC2=O)cc1 (stereo not shown),12.5
2,c1ccc(-c2cn(CC3CCCCC3)nn2)cc1,-1.74
3,COc1ccc(C(=O)NCC(C)(C)N2CCOCC2)cc1S(=O)(=O)N1CCCC1,-8.82
4,CCCc1cc(=O)[nH]c(SCC(=O)N(CC)Cc2ccccc2)n1,7.9
5,Cc1cccc(OCC(=O)N(Cc2ccccc2)c2c(N)n(Cc3ccccc3)c(=O)[nH]c2=O)c1,-11.2
6,NC(=O)NC(=O)COC(=O)CNS(=O)(=O)c1ccc(F)c(F)c1F,13.3
7,Cc1ccc(NC(=O)CCc2nnc(SCC(=O)Nc3ccccc3C)n2C)cc1Cl,14.5
8,CC(C)n1cc(CN2CCC(n3nccc3NC(=O)C3CCCC3)CC2)cn1,-1.92
9,CCCCOc1ccc(CSC2=NCCN2)cc1[N+](=O)[O-].Cl,-68.7
10,O=C(CSc1ccc(Cl)cc1)Nc1ccccc1N1CCN(C(=O)c2ccccc2)CC1,-14.9
11,CCCN(Cc1nnc(-c2ccccc2Cl)o1)C(=O)c1oc2ccccc2c1C,-13.1
12,Cc1nnc(C)n1N,12.1
13,COc1ccc(N(CC(O)CN2C(=O)NC(C)(C)C2=O)S(=O)(=O)c2ccc(C)cc2)cc1 (stereo not shown),-11.6
14,Cc1cccc(Nc2nnc(SCC(=O)NCc3cccs3)s2)c1,21.9
15,Cc1cc(=O)oc2cc(OCC(=O)c3ccccc3)ccc12,10.9
16,CCC(C)NC(=O)CNC(=S)N(CCCN1CCOCC1)Cc1cccs1 (stereo not shown),-14.4
17,CCC1(c2ccc(F)cc2)NC(=O)N(CC(=O)N2c3ccccc3CC2C)C1=O (stereo not shown),-12.9
18,Cc1occc1-c1nnc(SCC(N)=O)n1Cc1ccccc1,3.5
19,NC(=O)C1CCN(C(=O)CN(c2ccc3c(c2)OCCO3)S(=O)(=O)c2ccccc2)CC1,-18
20,CN(C)c1ccc(-c2cccc(C3CC=CC4C3C(=O)N(Cc3ccccc3)C4c3ccc4ccccc4c3)c2)cc1 (stereo not shown),17.5
21,Cc1ccc(C(C(=O)NCc2ccc(F)cc2)N(C(=O)c2csnn2)C2CC2)cc1 (stereo not shown),-19.3
22,CC(C)(C)c1cc(C(c2cccnc2)N2CCN(CCO)CC2)cc(C(C)(C)C)c1O (stereo not shown),-53.8

row,SMILES,"hERG current change (%, negative = inhibition) at 10uM [%]"
1,Cc1ccc2nc3c(cc(C(=O)NCCc4ccccc4)c(=N)n3CC3CCCO3)c(=O)n2c1 (stereo not shown),-76.9
2,Cn1c(=O)c2c(ncn2CC(O)CNc2ccc(F)cc2)n(C)c1=O (stereo not shown),1.35
3,CSc1ccc(CN2CCN(C(=O)COc3ccc(C)cc3)CC2)cc1.O=C(O)C(=O)O,-60.4
4,CC(C)OCCCNC(=O)C1CCC(CNS(=O)(=O)c2ccccc2)CC1 (stereo not shown),-7.62
5,O=C(CCNc1ccc(Cc2ccncc2)cc1)c1cccc([N+](=O)[O-])c1,11
6,CCN(CC(=O)Nc1c(F)cccc1F)C(=O)CSc1nc2ccccc2o1,-1.64
7,C[NH+](C)CC(C)(C)CNS(=O)(=O)c1ccc(Cl)c(Cl)c1.[Cl-],4.29
8,Cc1cc(C)c2c(C)c(C(=O)Nc3c(C)n(C)n(-c4ccccc4)c3=O)oc2c1,-16.7
9,CCN1CCC[C@H]1CNC(=O)c1c(O)c(Cl)cc(Cl)c1OC,-10.4
10,O=C(NCC1CCN(Cc2ccc(F)cc2)CC1)Nc1cc(F)ccc1F,-65.1
11,COc1ccc(/C=C/C(=O)c2cccc(-n3cnnn3)c2)cc1O,13.5
12,O=C(CSc1nc(-c2cccs2)nc2ccccc12)NC1CCS(=O)(=O)C1 (stereo not shown),6.45
13,CC(=O)c1ccc(N2CCN(C(=O)CCc3ccccc3)CC2)cc1,-54.1
14,CC1CC(C)CN(C(=O)c2cc(-c3ccccn3)nc3ccccc23)C1 (stereo not shown),-6.19
15,CC(=O)N1CCN(C(=O)COc2ccc(Br)cc2)CC1,-17.8
16,COc1cc(CN2CCN(CCCc3ccccc3)C(CCO)C2)cc(OC)c1O (stereo not shown),-61.5
17,Cc1ccc(CNC(=O)c2ccccc2NS(=O)(=O)c2ccc(Cl)nc2)cc1,12.6
18,CCCC(=O)N1CCN(c2nc3ccc(CC)cc3s2)CC1,-23.4
19,Cc1c(NC(=O)/C(C#N)=C/c2ccc(-c3cccc(Cl)c3)o2)c(=O)n(-c2ccccc2)n1C,-24.5
20,Cc1ccc(S(=O)(=O)N2CCC(=O)N(CCOC(=O)Nc3cccc(Cl)c3)CC2)cc1,-65.7
21,O=C(Nc1ccc(F)cc1F)N1CCN(CCc2ccccc2)CC1,-15.6
22,COC(=O)c1ccc(-n2nnnc2SCC(=O)Nc2cc(OC)ccc2OC)cc1,2.37

row,SMILES,"hERG current change (%, negative = inhibition) at 10uM [%]"
1,COCCNc1ccnc2c(Cl)cccc12,-81.9
2,Cc1nc(/N=C(\N)NC(=O)NC2CCCCC2)nc2ccccc12,-21
3,CC1CCCN(Cc2cnc(Cl)s2)C1 (stereo not shown),13
4,COc1ccc(C(=O)N/C(=C/c2ccco2)C(=O)NCc2ccco2)cc1,-30.1
5,Oc1ccc(Nc2nnc(-c3ccc(O)cc3)c3ccccc23)cc1,24.3
6,Cc1ccc(NC(=O)C(Cc2ccccc2)NC(=O)c2ccco2)cc1 (stereo not shown),-3.13
7,COc1ccc(CNCCc2c(C)[nH]c3ccc(OC(F)(F)F)cc23)c(OC)c1.O=C(O)C(=O)O,-51
8,CC(C)Cc1nnc(NC(=O)CCC(=O)NC2CC2)s1,21.9
9,CN(C)CCN(C(=O)c1ccc(N2C(=O)CCC2=O)cc1)c1nc2cc3c(cc2s1)OCO3.Cl,0.227
10,O=C(CCc1nc2sc3c(c2c(=O)[nH]1)CCCC3)N1CCN(c2ccccc2)CC1,2.7
11,Cn1c(=O)c2[nH]c(N=Nc3ccc(N)cc3N)nc2n(C)c1=O,28.7
12,CN(C)CC1CCCCC1OC(=O)c1ccc(Cl)cc1Cl.Cl (stereo not shown),-56.5
13,O=C(O)C1CCCN(S(=O)(=O)c2cccs2)C1 (stereo not shown),4.67
14,CCC(=O)N(C)CCc1cc2c(c(OC)c1/C=N/Nc1ccc(C(=O)O)cc1)OCO2,-1.63
15,CCOc1ccc(CN(C)C(=O)c2ccc(=O)[nH]c2)cc1,16.6
16,Cn1cnc([N+](=O)[O-])c1NCc1ccccc1,10.3
17,CC(C)(C)C1CCC(=NNC(=O)c2cc3c(s2)CCCC3)CC1 (stereo not shown),20.1
18,C=CCc1cccc(CNc2nc3ccccc3n2CCC)c1O,5.13
19,CCC1CCCCN1CCCNC(=O)C1CCC(CNS(=O)(=O)c2c(C)cc(C)cc2C)CC1 (stereo not shown),-68.3
